High-throughput results deposited in PubChem by National Center for Advancing Translational Sciences (NCATS).
ELG1 repair inh = qHTS screen for small molecules that inhibit ELG1-dependent DNA repair in human embryonic kidney (HEK293T) cells expressing luciferase-tagged ELG1; HEK293T ELG1-luciferase reporter, luminescence, 16 h; DNA damage induced by 5-fluorouridine; Potency, µM (highest dose often 46.1 µM), without a hit: top-dose activity change, negative = inhibition, actives largely listed as inhibitors; 330,000 compounds, 2.3% hits; AID 504467, 2011; further: potency means the concentration at half of the fitted maximal effect; nearly all actives have a fitted effect of over 55% in size
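Cells (2,000 per well) received 5-fluorouridine plus test compound or DMSO and were incubated 16 hr at 37 °C, 5% CO2. Luciferase activity was read by luminescence 30 min after ONE-Glo addition; signal suppression marked inhibition of damage-induced ELG1 function.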
TSHR antag = Antagonists of the Thyroid Stimulating Hormone Receptor: HTS campaign. Thyrotropin receptor (Homo sapiens), P16473. activity change, negative = inhibition, % at 11.5 µM. AID 504810, 2011. 330,000 compounds, 0.2% hits. TSHR-expressing cells, TSH-stimulated cAMP HTRF, 2 h; stronger effect = lower value;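 active means activity change below a set negative limit, meaning inhibition stronger than a set level, cut at about -70% in these data; inconclusive means activity change between two set negative limits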
Target sequence (P16473 whole entry, looked up): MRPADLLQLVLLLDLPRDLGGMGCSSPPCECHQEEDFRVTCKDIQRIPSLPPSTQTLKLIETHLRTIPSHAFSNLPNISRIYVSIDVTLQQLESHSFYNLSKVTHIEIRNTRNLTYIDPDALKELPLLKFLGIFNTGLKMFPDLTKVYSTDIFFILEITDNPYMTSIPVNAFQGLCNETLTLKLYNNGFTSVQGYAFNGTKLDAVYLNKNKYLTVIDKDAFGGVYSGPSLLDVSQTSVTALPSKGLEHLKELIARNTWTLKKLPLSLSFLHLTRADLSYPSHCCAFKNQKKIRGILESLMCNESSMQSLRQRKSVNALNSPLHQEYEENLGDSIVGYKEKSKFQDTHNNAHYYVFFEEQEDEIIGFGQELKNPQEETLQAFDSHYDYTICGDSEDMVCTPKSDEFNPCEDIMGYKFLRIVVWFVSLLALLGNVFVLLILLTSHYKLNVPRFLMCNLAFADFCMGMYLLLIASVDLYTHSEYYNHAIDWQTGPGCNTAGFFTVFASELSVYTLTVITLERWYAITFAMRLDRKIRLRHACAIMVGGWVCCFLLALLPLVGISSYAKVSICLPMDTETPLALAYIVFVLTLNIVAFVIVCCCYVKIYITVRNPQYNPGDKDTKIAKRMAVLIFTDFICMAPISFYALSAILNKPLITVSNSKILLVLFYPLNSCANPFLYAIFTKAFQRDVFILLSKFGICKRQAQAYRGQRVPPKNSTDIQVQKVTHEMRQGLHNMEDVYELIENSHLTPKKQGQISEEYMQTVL
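TSHR-expressing cells, 200/well, pre-treated with compound, then stimulated with EC80 TSH (4nM final) for 2 hours at 37 deg C. cAMP measured by competitive HTRF: anti-cAMP cryptate antibody in lysis buffer plus cAMP-d2, read after 30 minutes at room temperature.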
Gal4-VP16 FLuc = VP16 counterscreen qHTS for inhibitors of ROR gamma transcriptional activity; 310,000 compounds, 3.5% hits; Drosophila S2 Gal4-VP16 UAS-luciferase, luminescence, 20 h; AID 2546, 2010; Potency, µM (series often up to 53.6 µM), for inactives: at the highest dose activity, negative = inhibition, actives largely listed as inhibitors;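 further: Gal4-VP16 expression switched on by copper sulfate through the metallothionein promoter; potency means the concentration at half of the fitted maximal effect; nearly all actives have a fitted effect of over 50% in size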
RORgamma inh = qHTS for inhibitors of ROR gamma transcriptional activity. Nuclear receptor ROR-gamma (Mus musculus), P51450. Drosophila S2 Gal4-RORgamma UAS-luciferase reporter, 20 h. Potency, µM (series often up to 53.6 µM), without a hit: at the highest dose activity change, negative = inhibition, actives largely listed as inhibitors. 310,000 compounds, 5.4% hits; further: potency means the concentration at half of the fitted maximal effect; nearly all actives have a fitted effect of over 60% in size
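Drosophila S2 cells stably expressing Gal4-DBD/mouse RORγ fusion under metallothionein promoter plus UAS-luciferase; compound 1 h, then 700 uM CuSO4 induction for 20 h at ambient temperature; inhibition read as reduced luminescence.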
B2AR arrestin = qHTS assay of beta-arrestin-biased ligands of beta2-adrenergic receptor; 330,000 compounds, 0.02% hits; Potency, µM (titrated, usually from 46.1 µM), for the others: at the top dose activation, usual class: activators; beta-arrestin recruitment to beta2AR, cell-based reporter; AID 492947, 2010;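 further: potency means the concentration at half of the fitted maximal effect; 0% = DMSO controls and full agonism = EC100 isoproterenol or metaproterenol; nearly all actives have a fitted effect of over 65% in size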
Starred values were filed as active, the others as inactive; ? = inconclusive; / = not tested or not shown; [ ] = dose if it differs, or a comment. The list is not random: actives were taken first. Their share in the collection is about 7.5%. Unless noted, the call rests on the fitted dose curve; in most records, active means well fitted curve in the direction sought with a large enough effect; inconclusive means small, poorly fitted or top-dose-only effect, or another doubt; inactive means no such curve, though single readings can be large; an effect the other way counts as inactive or inconclusive. Unless noted, on the % scale 0 is the no-effect control and ±100 the full control effect.

SMILES | ELG1 repair inh | TSHR antag | Gal4-VP16 FLuc | RORgamma inh | B2AR arrestin
COc1ccc(C(=O)COC(=O)[C@@H](NS(=O)(=O)c2ccccc2)C(C)C)cc1 | ? | -15 | / | / | -1%
CC(C)N(Cc1nccn1C)C(=O)c1cc(COc2ccc(F)cc2Cl)on1 | -1% | 2 | 5% | -8% | -1%
O=C(CN1CCCC1)N/N=C/c1ccc(-c2cccc(Cl)c2)o1 | 1% | 0 | -17% | ? | -2%
COc1ccc(C2/C=C\CN(S(=O)(=O)c3ccc(C)cc3)C(C)C(=O)N2Cc2ccc(F)cc2)cc1 (stereo unspecified) | / | / | -8% | 15% | /
CNc1ncnc2ccc(-c3ccccc3C#N)cc12 | / | / | 6% | -1% | /
COCCn1c(=S)[nH]c2cc(C(=O)N3CCc4ccccc43)ccc2c1=O | ? | -15 | ? | 13µM* | 0%
O=C(N/N=C/c1ccccn1)c1ccc(Br)o1 | -8% | 44 | ? | 13µM* | 0%
Cn1cccc1/C=N/n1c(-c2ccc(Cl)cc2Cl)n[nH]c1=S | 11% | -20 | ? | 2.8µM* | 0%
Cc1ccc(S(=O)(=O)N2CCOCC2)cc1C(=O)OCC(=O)N(Cc1ccccc1)C(C)C | 21µM* | 0 | / | / | 0%
CCN(CC(=O)Nc1ccccc1-c1ccccc1)Cc1nc2ccccc2c(=O)[nH]1 | ? | -1 | ? | 4.5µM* | 0%
CCN(CC)CCCC(C)n1c(-c2ccccc2)nc2c(N(CCOC)CCOC)nc(C)nc21 (stereo unspecified) | / | / | -8% | -22% | /
Cc1ccc2c(cnn2C(=O)CCC(=O)NCc2cccc(Cl)c2)c1 | ? | -8 | -12% | -21% | 0%
COc1ccccc1C1=NN(C2=NN=C(N)Cc3ncnn32)C(O)(C(F)(F)F)C1 (stereo unspecified) | -10% | -3 | -7% | ? | 0%
O=C(NNC(=S)NC1CCCCC1)c1ccc2c(c1)OCO2 | ? | 10 | ? | -33% | -1%
Cc1nnc(SCc2nnc(-c3cccs3)o2)s1 | ? | 10 | 17% | -4% | 0%
CC(C)Cn1c(=S)[nH]c2cc(C(=O)O)ccc2c1=O | 3% | -8 | -2% | -3% | 0%
O=C(CN1C(=O)COc2ccc(Cl)cc21)NCC1CCCO1 (stereo unspecified) | 2% | 4 | 1% | -10% | 0%
Cc1nn(-c2ccc(F)cc2)c(Cl)c1C(=O)N(C)CC(=O)Nc1cccc(F)c1 | ? | -4 | / | / | -1%
CC(C)C(=O)Nc1cccc(-c2nc3ncccc3o2)c1 | 14% | -9 | -11% | 4%[1.91 µM] | -1%
Cc1nnc(SCC(=O)N2CCN(S(=O)(=O)c3ccccc3)CC2)s1 | 8% | 6 | 2% | -7% | 0%
COc1ccccc1Cn1c(=O)c2ccccc2n2c(Sc3ncnc4sccc34)nnc12 | ? | -11 | ? | 11µM* | 0%
COc1ccc2c(=O)c(C)c(-c3ccccc3)oc2c1CN(C)C | / | / | -3% | 23% | /
COc1cccc(C(=O)NC(=S)N2c3ccccc3CC2C)c1OC (stereo unspecified) | -5% | -6 | 14µM* | 4µM* | 0%
Cc1cnn(C(=S)NCC2CCCO2)c1 (stereo unspecified) | ? | -13 | ? | 14µM* | -1%
CCOc1ccc(C(=O)NC(=S)Nc2ccc(NC(=O)CC)cc2)cc1[N+](=O)[O-] | 0% | 0 | -7% | -32% | -1%
SMILES | ELG1 repair inh | TSHR antag | Gal4-VP16 FLuc | RORgamma inh | B2AR arrestin
C=CCNC(=O)/C(C#N)=C/c1ccc(OS(=O)(=O)c2ccc(C)cc2)c(OC)c1 | ? | -8 | ? | 11µM* | -1%
CCOC(=O)c1cnc(-n2nc(C)cc2C)nc1NCc1ccccc1 | ? | 7 | 2.5µM* | 1.4µM* | 0%
Cc1cc(Br)ccc1NC(=O)CNC(=O)c1cnn(C)c1 | 29% | 2 | / | / | 0%
CCNc1ncc2nc(-c3cn(C)c4ccccc34)c(=O)n(C[C@H]3CCCO3)c2n1 | / | / | 13% | -14% | /
N#C/C(=C(/O)COC(=O)c1cccnc1Cl)c1nc2ccccc2[nH]1 | -13% | 3 | ? | 7.9µM* | 0%
Cc1ccc(-c2cc(-c3ccccc3C)[nH]n2)c(O)c1 | ? | -31 | 1.4µM* | 0.79µM* | 0%
Cn1c(=O)c2c(nc(CN3CCN(c4ccc(F)cc4)CC3)n2Cc2ccccc2F)n(C)c1=O | 6.5µM* | 15 | 1% | -8% | -1%
Cc1ccc(/C=N/NC(=O)c2ccc3c(c2)OCCO3)s1 | ? | 0 | ? | 5.6µM* | -1%
Cc1ccc(Nc2nc(CSc3nnc(-c4ccncc4)n3C)cs2)cc1 | ? | 9 | ? | 16µM* | 0%
O=C(Cc1ccccc1)NC(=S)Nc1ccc(OC(F)F)cc1 | 15% | -10 | 11µM* | 20µM* | -1%
Cc1ccc(SCC(=O)NCc2ccccc2)cc1 | 21% | -7 | 3% | 6% | -1%
C/C(=N\Nc1ncc(Cl)cc1Cl)c1ccc2c(c1)OCO2 | ? | -5 | ? | 7.1µM* | 0%
O=C(CC1C(=O)N(c2ccccc2)C(=O)N1Cc1ccco1)Nc1ccccc1 (stereo unspecified) | -28% | -4 | -11% | 36% | 0%
Cn1c2ccccc2c2nnc(SCC(N)=O)nc21 | 0% | -5 | 4% | -2% | -1%
COc1cccc(/C=N/NC(=O)C(=O)NCc2cccnc2)c1O | -6% | -1 | ? | 11µM* | -1%
